PubChem BioAssay AID602198 (NMMLSC, 2012)
Entries with a potency or affinity are not part of this list. Calls of active or inactive are those of the source. No rule for the calls is given here.

Assay: V-ATPase regulators in yeast, concentration series – S. cerevisiae, pHLuorin, cherry pick 2, dose response (AID 602198)

| Compound | outcome |
| --- | --- |
| Cc1ccsc1/C=C1\C(=O)NC(=S)N(C)C1=O | inactive |
| COc1ccc(N2C(=O)/C(=C/c3ccc(C)o3)C(=O)NC2=S)cc1 | inactive |
